The values below come from PubChem BioAssay (NCATS).

SMILES strings stand for the structures. Results filed as inconclusive are left out. Activity calls are given as the source filed them. Unless noted, the call rests on the fitted dose curve; in most records, active means well fitted curve in the direction sought with a large enough effect; inconclusive means small, poorly fitted or top-dose-only effect, or another doubt; inactive means no such curve, though single readings can be large; an effect the other way counts as inactive or inconclusive.

Assay [1] in a line: qHTS for Inhibitors of the Functional Ribonucleoprotein Complex (vRNP) of Lassa (LASV) Arenavirus: Viability assay - alamar blue signal for LASV Primary Screen (AID 1347083; calls by dose curve; tested in HEK293 reporter line; further: nearly all actives have a fitted effect of over 80% in size; further: potency means the concentration at half of the fitted maximal effect). In general terms: Quantitative high-throughput screening tests each substance at several concentrations.
Assay [2] in a line: qHTS for Inhibitors of the Functional Ribonucleoprotein Complex (vRNP) of Lymphocytic Choriomeningitis Arenaviruses (LCMV): Viability assay - alamar blue signal for LCMV Primary Screen (AID 1347085; calls by dose curve; tested in HEK293 reporter line; further: nearly all actives have a fitted effect of over 80% in size; further: potency means the concentration at half of the fitted maximal effect).
Assay [3] deals with Nucleoprotein (Lymphocytic choriomeningitis virus (strain Armstrong)) (UniProt P09992). The experiment in a line: qHTS for Inhibitors of the Functional Ribonucleoprotein Complex (vRNP) of Lymphocytic Choriomeningitis Arenaviruses (LCMV): LCMV Primary Screen - GLuc reporter signal (AID 1347086; calls by dose curve; further: nearly all actives have a fitted effect of over 70% in size; further: potency means the concentration at half of the fitted maximal effect).
A short description of assay [4]: qHTS of pediatric cancer cell lines to identify multiple opportunities for drug repurposing: Primary screen for TC32 cells (AID 1347089). Further: nearly all actives have a fitted effect of over 60% in size. In a few lines:
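Luminescent ATP read-out (CellTiter-Glo) of metabolically active TC32 cells after 48 h exposure. Concentration-response curves came from 11-point (MIPE, 0.78 nM–46 µM) or 8-point (NPC, 0.59 nM–46 µM) primary titrations; follow-up used 11 points.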

A short description of assay [5]: qHTS of pediatric cancer cell lines to identify multiple opportunities for drug repurposing: Primary screen for DAOY cells (AID 1347090). Further: series mostly up to about 46 µM; nearly all actives have a fitted effect of over 55% in size. The essentials: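 Viability measured as metabolically active cells via CellTiter-Glo luminescence following 48 hours of compound exposure, 11-point dilutions in confirmatory testing. 500-1,000 cells/well plated 5 hours before dosing; controls were DMSO and 2.3 µM bortezomib.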

The nature of assay [6]: qHTS of pediatric cancer cell lines to identify multiple opportunities for drug repurposing: Primary screen for A673 cells (AID 1347092). Further: nearly all actives have a fitted effect of over 45% in size. In a few lines: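 Cell viability of A673 measured by CellTiter-Glo ATP luminescence after 48 hours compound exposure. Dilution series spanned 0.78 nM to 46 µM (MIPE, 11-point) or 0.59 nM to 46 µM (NPC, 8-point); bortezomib 2.3 uM positive control.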

Assay [7] in a line: qHTS of pediatric cancer cell lines to identify multiple opportunities for drug repurposing: Primary screen for SK-N-MC cells (AID 1347093). Further: series mostly up to about 46 µM. In a few lines:
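Metabolically active cells were quantified by ATP-dependent luminescence (CellTiter-Glo, 15 min at room temperature) following 48 h treatment. Cells had been plated at 500-1,000 per well and settled for 5 h beforehand.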

Assay [8] in a line: qHTS of pediatric cancer cell lines to identify multiple opportunities for drug repurposing: Primary screen for NB-EBc1 cells (AID 1347095). In a few lines: (§1)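 Following a 5-hour attachment period, cells at 500-1,000/well received compounds and were cultured for 48 hours. CellTiter-Glo was added and luminescence read to estimate viable, metabolically active cells.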
Assay [9] is described as follows: qHTS of pediatric cancer cell lines to identify multiple opportunities for drug repurposing: Primary screen for BT-37 cells (AID 1347094). Further: series mostly up to about 57 µM. The essentials: as §1

Nucleoprotein (Lymphocytic choriomeningitis virus (strain Armstrong)), sequence (P09992 whole entry, looked up): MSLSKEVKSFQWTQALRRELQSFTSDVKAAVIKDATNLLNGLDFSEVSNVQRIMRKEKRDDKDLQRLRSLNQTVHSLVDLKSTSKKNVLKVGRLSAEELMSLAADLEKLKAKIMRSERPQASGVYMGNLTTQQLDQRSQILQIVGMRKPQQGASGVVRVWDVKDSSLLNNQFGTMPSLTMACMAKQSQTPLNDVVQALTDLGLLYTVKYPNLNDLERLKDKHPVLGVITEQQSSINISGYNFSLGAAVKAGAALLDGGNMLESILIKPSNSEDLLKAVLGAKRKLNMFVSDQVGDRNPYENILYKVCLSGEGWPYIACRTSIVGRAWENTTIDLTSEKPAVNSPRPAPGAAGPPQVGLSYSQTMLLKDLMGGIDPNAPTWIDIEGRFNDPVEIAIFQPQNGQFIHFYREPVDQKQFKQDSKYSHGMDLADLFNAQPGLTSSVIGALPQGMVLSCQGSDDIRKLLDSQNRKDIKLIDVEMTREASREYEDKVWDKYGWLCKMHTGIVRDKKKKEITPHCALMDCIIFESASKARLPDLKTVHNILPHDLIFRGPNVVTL

For `CCN(C(C)=O)c1cccc(-c2ccnc3c(C#N)cnn23)c1`, the Potency entry in assay [1], in assay [2], in assay [3], in [4], in assay [5] and in [6] was “inactive” each time. The Potency result in [7] and in assay [8] was “inactive” each time.
With `COc1ccc(C(=O)c2c(C)n(CCN3CCOCC3)c3ccccc23)cc1`, the Potency result in assay [1], in assay [2], in assay [3], in assay [4], in [5] and in assay [6] was “inactive” throughout. Moreover, the Potency entry in assay [7], in assay [9] and in assay [8] was “inactive” in each case.
As for `CCC(COC(=O)c1cc(OC)c(OC)c(OC)c1)(c1ccccc1)N(C)C` (stereo not given), the Potency result in [1], in [2], in assay [3], in assay [4], in assay [5] and in assay [6] was “inactive” throughout. For the same molecule, the Potency entry in assay [7] and in assay [8] was “inactive” in each case.
`O=c1[nH]c2ccccc2n1CCCN1CCC(n2c(=O)[nH]c3cc(Cl)ccc32)CC1`: the Potency result in assay [1], in assay [2], in assay [3], in [4], in assay [5] and in assay [6] was “inactive” throughout. In addition, the Potency entry in assay [7] and in [8] was “inactive” each time.
For `CC1NCCOC1c1ccccc1` (stereo not given), the Potency result in [1], in assay [2], in [3], in assay [4], in assay [5] and in assay [6] was “inactive” throughout. The Potency result in assay [7], in assay [9] and in [8] was “inactive” each time.
On to `O=C1NCN(c2ccccc2)C12CCN(CC1COc3ccccc3O1)CC2` (stereo not given), for which the Potency result in [1], in assay [2], in assay [3], in assay [4], in [5] and in assay [6] was “inactive” throughout. Further, the Potency result in assay [7], in [9] and in [8] was “inactive” in each case.
On to `Cc1ccc(NC(=O)c2ccc(CN3CCN(C)CC3)cc2)cc1Nc1nccc(-c2cccnc2)n1`, for which the Potency entry in [2] was “inactive”.
Regarding `CCc1c2c(nc3ccc(OC(=O)N4CCC(N5CCCCC5)CC4)cc13)-c1cc3c(c(=O)n1C2)COC(=O)[C@]3(O)CC`, the results for the Potency in [1] and in assay [3] were 4.32 µM (active) and 27.3 µM (active), respectively.
In the case of `CNC(=O)c1cc(Oc2ccc(NC(=O)Nc3ccc(Cl)c(C(F)(F)F)c3)cc2)ccn1`, the Potency in assay [2] was 17.2 µM (active).
